# Compounds without any hit were thinned out: in the full panel of roughly 83,000, 20% have a hit.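 Method: cells in 96-well plates; compound added at one concentration; 48 h incubation; percent growth measured; values under 10 scored active.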 Values without a mark were called inactive. Activity calls are given as the source filed them.
# Assays:
# Experiment in all cases: NCI-60 one-dose screen, 48 h (100 = growth as untreated, 0 = no growth, -100 = all killed)
# Settings in all cases: 10 µM unless noted
# DU-145 prostate = test system: DU-145 prostate
# K-562 leukemia = test system: K-562 leukemia
# MALME-3M melanoma = test system: MALME-3M melanoma
# MDA-MB-231 breast = test system: MDA-MB-231 breast
# RXF 393 renal = test system: RXF 393 renal
# SF-268 CNS = test system: SF-268 CNS
# SF-295 CNS = test system: SF-295 CNS
# SF-539 CNS = test system: SF-539 CNS
# UACC-257 melanoma = test system: UACC-257 melanoma
# M14 melanoma = test system: M14 melanoma
# HCT-15 colon = test system: HCT-15 colon
# HT29 colon = test system: HT29 colon
# SNB-75 CNS = test system: SNB-75 CNS
# SNB-19 CNS = test system: SNB-19 CNS
# U251 CNS = test system: U251 CNS
# PC-3 prostate = test system: PC-3 prostate
# SK-MEL-5 melanoma = test system: SK-MEL-5 melanoma
# UACC-62 melanoma = test system: UACC-62 melanoma
# LOX IMVI melanoma = test system: LOX IMVI melanoma
# SK-MEL-28 melanoma = test system: SK-MEL-28 melanoma
SMILES,growth (DU-145 prostate),growth (K-562 leukemia),growth (MALME-3M melanoma),growth (MDA-MB-231 breast),growth (RXF 393 renal),growth (SF-268 CNS),growth (SF-295 CNS),growth (SF-539 CNS),growth (UACC-257 melanoma),growth (M14 melanoma),growth (HCT-15 colon),growth (HT29 colon),growth (SNB-75 CNS),growth (SNB-19 CNS),growth (U251 CNS),growth (PC-3 prostate),growth (SK-MEL-5 melanoma),growth (UACC-62 melanoma),growth (LOX IMVI melanoma),growth (SK-MEL-28 melanoma)
COc1ccc2[nH]c(C(=O)N3CCN(C(=O)OCc4ccc5c(Br)cc(Br)c(O)c5n4)CC3)cc2c1,-97.8% (active),2.19% (active),-95.3% (active),-84.6% (active),-87.9% (active),-80.2% (active),-87.8% (active),-99.8% (active),-59.1% (active),-77.9% (active),-72.2% (active),-68.5% (active),-98.5% (active),-93.1% (active),-95.7% (active),-87.9% (active),-99% (active),-95.5% (active),-91.2% (active),-98.1% (active)
COc1ccc(C(=O)CCC(=O)O)cc1,99.7%,49.1%,87%,80.4%,109%,95.6%,95%,98.7%,80.2%,95.3%,77.6%,49.8%,99.9%,104%,83.1%,92.5%,99.8%,99.7%,90.2%,112%
Nc1nc(Nc2ccccc2)c2ncn(Cc3ccc4c(c3)OCO4)c2n1,80.9%,15.7%,53%,44%,52.8%,62.8%,43.6%,46%,72.9%,16.3%,23.1%,20.6%,29.4%,54.4%,49.5%,58.4%,21.4%,41.3%,48%,63.5%
Fc1cc2[nH]ncc2c2c3c(c(-c4cn[nH]c4C(F)(F)F)nc12)C1CCC3C1 (stereo not given),4.96% (active),19.4%,9.41% (active),-5.18% (active),-89.8% (active),3.13% (active),8.79% (active),-32.4% (active),0.635% (active),-6.09% (active),9.48% (active),13%,-4.22% (active),10.1%,4.85% (active),14%,-28.8% (active),-18.5% (active),0.44% (active),-0.348% (active)
O=[N+]([O-])c1ccc(O)c(-c2nc3ccccc3s2)c1,86.8%,52.7%,44.7%,75.3%,107%,76.1%,53.9%,99%,83.5%,83.2%,89%,96.6%,86.9%,64.1%,71.6%,70.6%,25.3%,41.3%,61%,64.3%
COc1cc2c(cc1OCCCCCOc1ccc(-n3c(C)nc4ccccc4c3=O)cc1)N=C[C@@H]1CCCN1C2=O,-25.2% (active),-17.5% (active),-78.9% (active),2.33% (active),-73.9% (active),-5.47% (active),-8.19% (active),-63% (active),20%,-64.3% (active),9.39% (active),-1.24% (active),-80.9% (active),1.38% (active),3.85% (active),4.39% (active),-79.6% (active),-74% (active),-32.2% (active),-66.8% (active)
NC1=NC(=O)NC1(c1ccccc1)c1ccccc1,99.5%,89.5%,93.3%,94%,102%,103%,117%,104%,103%,98.6%,97.5%,111%,89.9%,98.9%,97.4%,94.3%,95.9%,101%,91.3%,109%
Cc1ccc(NC(=O)N[C@@H](Cc2cc(F)cc(F)c2)C(=O)N[C@@H]2C(=O)N3CCC[C@H]3C(=O)N3CCOC[C@H]3C(=O)N[C@@H](C)C(=O)N3C[C@H](C)C[C@H]3C(=O)O[C@H]2C)cc1,31.2%,17.2%,33.6%,9.97% (active),36.9%,28.5%,12.7%,47.6%,20.9%,26.9%,32.9%,32.4%,16.9%,21.5%,27.1%,19.1%,10.6%,26.3%,38.3%,42.3%
CN(C)Cc1ccc[nH]1,115%,113%,126%,77.6%,95.3%,103%,90.1%,92.3%,0.0923% (active),93.2%,102%,114%,92.5%,97.7%,108%,99.2%,102%,91.6%,81.3%,107%
NC(=O)CC1C=CCC1 (stereo not given),102%,96%,97.8%,102%,111%,102%,98.3%,93.3%,90.4%,102%,99.5%,96.3%,84.3%,104%,85.5%,98.7%,99.5%,101%,103%,109%
CCN=C1C=CC(=C(c2ccc(N(CC)CC)cc2)c2ccc(N(CC)CC)cc2)c2ccccc21,-96.5% (active),-13.6% (active),-82.6% (active),-8.34% (active),-74.4% (active),-18.6% (active),-80.9% (active),-82.9% (active),-69.9% (active),-67% (active),-70.9% (active),-59.7% (active),-22% (active),-57.8% (active),-89.1% (active),-66.8% (active),-99.5% (active),-37.4% (active),-64.6% (active),-67.6% (active)
CC1(C)C(=O)/C(=C\c2cccnc2)C[C@]2(C)[C@H]3CC[C@@H]4[C@H]5[C@H](C(=O)/C=C/c6cccnc6)CC[C@]5(C(=O)O)CC[C@@]4(C)[C@]3(C)CC[C@@H]12,-80.6% [100 µM] (active),6.57% [100 µM] (active),-73.8% [100 µM] (active),-34.6% [100 µM] (active),-61.9% [100 µM] (active),-34.9% [100 µM] (active),-75.8% [100 µM] (active),-56.9% [100 µM] (active),-52% [100 µM] (active),-38.4% [100 µM] (active),-74.6% [100 µM] (active),-72% [100 µM] (active),-96.5% [100 µM] (active),-83.3% [100 µM] (active),-82.3% [100 µM] (active),-38.4% [100 µM] (active),-73.5% [100 µM] (active),-89.8% [100 µM] (active),-68.9% [100 µM] (active),-71.7% [100 µM] (active)
Cc1ccc2c(n1)C(=O)C(Cl)=C(Nc1ccc(N3CCN(C)CC3)cc1)C2=O,-18.7% (active),-12.3% (active),-75.5% (active),-62.8% (active),62.8%,77.7%,99.4%,-24.5% (active),57.2%,73.8%,70.4%,66.4%,-53.8% (active),94.6%,8.47% (active),68.7%,10.4%,-49.4% (active),-95.4% (active),30.3%
COc1ccc(NC(=O)Nc2ccc(-c3cccnc3)cc2N2CCC(CO)CC2)cc1,55.3%,24.8%,67.2%,34.2%,13.1%,52.5%,32%,15.1%,46.6%,63.3%,43.7%,9.77% (active),51.3%,49.3%,33%,83.7%,-38.3% (active),68.7%,71.9%,18.7%
N#C/C(=C(/O)CCCO)c1nc2ccccc2c(=O)[nH]1,102%,102%,90.3%,98.5%,87.5%,112%,150%,97.2%,93.9%,105%,103%,108%,80.6%,105%,103%,92.9%,107%,96%,98%,110%
